# Source: article PMC5540273 (PLoS ONE, 2017)
# System: SRC
# Settings: concentration: 1 μM, replicates: in singlicate; n = 1
# 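Further: KINOMEscan kinase panel screen.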
row,SMILES,%Inh
1,[2H]C([2H])(c1cccc(C(F)(F)F)c1C)n1ccn2c(=O)nc(N3CCOCC3)cc12 [GSK2336394],0%
2,N#Cc1c(N2CCOCC2)sc(-c2ccn[nH]2)c1-c1ccc(Cl)cc1,0%
3,CN(C1=C(c2ccccc2)C(=O)NC1=O)c1ccccc1 [SB-334860],5%
4,Cc1cn2c(=O)cc(N3CCOCC3)nc2n1Cc1cccc(Cl)c1Cl [GSK2334006],42%
5,Fc1ccc(-c2ncn(CCCN3CCOCC3)c2-c2cccnc2)cc1 [SB-211743],0%
6,O=c1cc(N2CCOCC2)nc2n(Cc3cccc(F)c3)ccn12 [GSK2297430],12%
7,O=C(Nc1cccc(-c2nn3ncccc3c2-c2ccnc(Nc3cccc(C(F)(F)F)c3)n2)c1)c1c(F)cccc1F [GSK299495],56%
8,Cc1c2ccc(N(C)c3ccnc(Nc4cccc(S(N)(=O)=O)c4)n3)cc2nn1Cc1ccccc1.Cl.Cl [GW787226],94.7%
9,O=C(Nc1n[nH]c2cc(-c3cccc(F)c3)ccc12)C1CC1 [SB-735464],0%
10,CCCCCc1nc2c(N)ncnc2n1CCCCC [SKF-97255],14%
11,Cc1ccc(C(=O)NCC(N)=O)cc1-n1c(C)cc(OCc2ccc(F)cc2F)c(Br)c1=O,16%
12,NCC(NC(=O)c1cc(-c2cn[nH]c2)c(-c2ccnc3[nH]ccc23)s1)c1ccccc1.O=C(O)C(F)(F)F.O=C(O)C(F)(F)F (stereo not drawn) [GSK1325775],0%
13,COc1ccc(Nc2nccc(N3CCC(NC(=O)Nc4cccc(C(C)=O)c4)C3)n2)cc1 (stereo not drawn) [GSK1379731],0%
14,COCCNC(=O)c1ccc(-c2cc(C(=O)NC3CC3)cc(F)c2C)cc1 [GW868318],23%
15,COC(=O)Nc1nc2cc(Oc3ccc(NC(=O)Nc4cc(F)ccc4F)cc3)ccc2[nH]1.Cl [GW701424],0%
16,O=C(c1ccc(-c2cc(-c3c[nH]nc3-c3ccccn3)ccn2)cc1)N1CCOCC1 [GW812171],1%
17,NS(=O)(=O)c1cccc(-c2ccc3nccc(-c4cccc(S(N)(=O)=O)c4)c3c2)c1 [GW867253],0%
18,CN1c2ccc(CNc3ccc(F)cc3)cc2-c2c(cnn2C)S1(=O)=O,0%

row,SMILES,%Inh
1,O=c1cc(N2CCOCC2)nc2n(Cc3cccc(C(F)(F)F)c3)ccn12 [GSK2297543],0%
2,Nc1nccc(-c2c(-c3ccc(F)cc3)ncn2C2CCN(CC(F)(F)F)CC2)n1 [SB-236560],0%
3,O=c1cc(N2CCOCC2)nc2n(Cc3cccc(Cl)c3Cl)c(C3CC3)nn12 [GSK2358994],22%
4,Fc1ccc(-c2ncn(CCCN3CCOCC3)c2-c2ccccn2)cc1 [SB-211742],0%
5,CC(C)Oc1ccc2c(-c3ccnc(Nc4ccc(N5CCN(C)CC5)cc4)n3)cnn2n1 [GW696155],66%
6,COc1ccc(COc2cc(-n3cnc4ccccc43)sc2C(N)=O)cc1 [GSK1024304],0%
7,C[C@@H](Oc1cc(-n2cnc3ccc(NC(=O)NC(C)(C)C)cc32)sc1C(N)=O)c1ccccc1Cl [GSK346294],0%
8,Cl.Nc1ncnc2occ(-c3ccc(NC(=O)Nc4cc(C(F)(F)F)ccc4F)cc3)c12 [SB-707548],30%
9,COc1cc2c(cc1OCCN1CCN(C)CC1)ncc1c3ccc(C#N)cc3[nH]c21,0%
10,O=C(NCCNc1ccnc(Nc2ccc(F)cc2)n1)Nc1ccccc1F [GSK1379880],6%
11,O=C(NCCNc1ccnc(Nc2ccc(F)cc2)n1)c1cc2ccccc2s1 [GSK1379874],0%
12,COc1cc2ncn(-c3cc(OCc4sccc4Cl)c(C(N)=O)s3)c2cc1OC [GSK448459],0%
13,Cc1cccc(-c2nc(-c3ccc(S(C)(=O)=O)cc3)sc2-c2ccncc2)c1,8%
14,CCc1nc(-c2cccc(C)c2)c(-c2ccnc(NCc3ccccc3)c2)s1,7%
15,c1ccc(-c2cc(-c3c[nH]nc3-c3ccccn3)ccn2)cc1 [GW576604],0%
16,COc1cc(Nc2nccc(N3CCC(NC(=O)c4cccc(NC(C)=O)c4)C3)n2)cc(OC)c1OC (stereo not drawn) [GSK1379754],25%
17,Cn1ccc2ncnc(Oc3ccc(NC(=O)Nc4ccncc4)c(Cl)c3)c21,13%
18,Cl.Oc1cccc(Nc2ccnc3cc(-c4ccncc4)ccc23)c1 [GW494601],100%

# System: SRMS
# Settings: concentration: 1 μM, replicates: in singlicate; n = 1
row,SMILES,%Inh
1,[2H]C([2H])(c1cccc(C(F)(F)F)c1C)n1ccn2c(=O)nc(N3CCOCC3)cc12 [GSK2336394],0%
2,N#Cc1c(N2CCOCC2)sc(-c2ccn[nH]2)c1-c1ccc(Cl)cc1,0%
3,CN(C1=C(c2ccccc2)C(=O)NC1=O)c1ccccc1 [SB-334860],0%
4,Cc1cn2c(=O)cc(N3CCOCC3)nc2n1Cc1cccc(Cl)c1Cl [GSK2334006],0%
5,Fc1ccc(-c2ncn(CCCN3CCOCC3)c2-c2cccnc2)cc1 [SB-211743],27%
6,O=c1cc(N2CCOCC2)nc2n(Cc3cccc(F)c3)ccn12 [GSK2297430],0%
7,O=C(Nc1cccc(-c2nn3ncccc3c2-c2ccnc(Nc3cccc(C(F)(F)F)c3)n2)c1)c1c(F)cccc1F [GSK299495],21%
8,Cc1c2ccc(N(C)c3ccnc(Nc4cccc(S(N)(=O)=O)c4)n3)cc2nn1Cc1ccccc1.Cl.Cl [GW787226],67%
9,O=C(Nc1n[nH]c2cc(-c3cccc(F)c3)ccc12)C1CC1 [SB-735464],18%
10,CCCCCc1nc2c(N)ncnc2n1CCCCC [SKF-97255],25%
11,Cc1ccc(C(=O)NCC(N)=O)cc1-n1c(C)cc(OCc2ccc(F)cc2F)c(Br)c1=O,0%
12,NCC(NC(=O)c1cc(-c2cn[nH]c2)c(-c2ccnc3[nH]ccc23)s1)c1ccccc1.O=C(O)C(F)(F)F.O=C(O)C(F)(F)F (stereo not drawn) [GSK1325775],0%
13,COc1ccc(Nc2nccc(N3CCC(NC(=O)Nc4cccc(C(C)=O)c4)C3)n2)cc1 (stereo not drawn) [GSK1379731],0%
14,COCCNC(=O)c1ccc(-c2cc(C(=O)NC3CC3)cc(F)c2C)cc1 [GW868318],24%
15,COC(=O)Nc1nc2cc(Oc3ccc(NC(=O)Nc4cc(F)ccc4F)cc3)ccc2[nH]1.Cl [GW701424],0%
16,O=C(c1ccc(-c2cc(-c3c[nH]nc3-c3ccccn3)ccn2)cc1)N1CCOCC1 [GW812171],28%
17,NS(=O)(=O)c1cccc(-c2ccc3nccc(-c4cccc(S(N)(=O)=O)c4)c3c2)c1 [GW867253],27%
18,CN1c2ccc(CNc3ccc(F)cc3)cc2-c2c(cnn2C)S1(=O)=O,0%

row,SMILES,%Inh
1,O=c1cc(N2CCOCC2)nc2n(Cc3cccc(C(F)(F)F)c3)ccn12 [GSK2297543],0%
2,Nc1nccc(-c2c(-c3ccc(F)cc3)ncn2C2CCN(CC(F)(F)F)CC2)n1 [SB-236560],0%
3,O=c1cc(N2CCOCC2)nc2n(Cc3cccc(Cl)c3Cl)c(C3CC3)nn12 [GSK2358994],0%
4,Fc1ccc(-c2ncn(CCCN3CCOCC3)c2-c2ccccn2)cc1 [SB-211742],0%
5,CC(C)Oc1ccc2c(-c3ccnc(Nc4ccc(N5CCN(C)CC5)cc4)n3)cnn2n1 [GW696155],0%
6,COc1ccc(COc2cc(-n3cnc4ccccc43)sc2C(N)=O)cc1 [GSK1024304],0%
7,C[C@@H](Oc1cc(-n2cnc3ccc(NC(=O)NC(C)(C)C)cc32)sc1C(N)=O)c1ccccc1Cl [GSK346294],0%
8,Cl.Nc1ncnc2occ(-c3ccc(NC(=O)Nc4cc(C(F)(F)F)ccc4F)cc3)c12 [SB-707548],4%
9,COc1cc2c(cc1OCCN1CCN(C)CC1)ncc1c3ccc(C#N)cc3[nH]c21,0%
10,O=C(NCCNc1ccnc(Nc2ccc(F)cc2)n1)Nc1ccccc1F [GSK1379880],0%
11,O=C(NCCNc1ccnc(Nc2ccc(F)cc2)n1)c1cc2ccccc2s1 [GSK1379874],0%
12,COc1cc2ncn(-c3cc(OCc4sccc4Cl)c(C(N)=O)s3)c2cc1OC [GSK448459],0%
13,Cc1cccc(-c2nc(-c3ccc(S(C)(=O)=O)cc3)sc2-c2ccncc2)c1,0%
14,CCc1nc(-c2cccc(C)c2)c(-c2ccnc(NCc3ccccc3)c2)s1,1%
15,c1ccc(-c2cc(-c3c[nH]nc3-c3ccccn3)ccn2)cc1 [GW576604],0%
16,COc1cc(Nc2nccc(N3CCC(NC(=O)c4cccc(NC(C)=O)c4)C3)n2)cc(OC)c1OC (stereo not drawn) [GSK1379754],0%
17,Cn1ccc2ncnc(Oc3ccc(NC(=O)Nc4ccncc4)c(Cl)c3)c21,0%
18,Cl.Oc1cccc(Nc2ccnc3cc(-c4ccncc4)ccc23)c1 [GW494601],0%
